Data taken from PMC5540273 (PLoS ONE, 2017).

These molecules were tested on T1, TIE2. Details: concentration: 1 μM, replicates: in singlicate; n = 1.
T1 construct: gene TEK
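Further: KINOMEscan kinase panel screen.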

CC(C)c1ccc(O)cc1Nc1ccnc2ccc(C(F)(F)F)cc12 [GW482059] and Cc1ccc(NC(=O)Nc2ccc(Cl)c(C(F)(F)F)c2)cc1-c1ccc(C(=O)Nc2ccncc2)cc1 [GSK1398470] are the same in “%Inh” value: 0% for the first, 0% for the second.

First: O=C(Nc1n[nH]c2nc(-c3cccs3)c(Br)cc12)C1CC1 [SB-735297]
Second: O=C(Nc1n[nH]c2nc(-c3ccco3)c(Br)cc12)C1CCN(Cc2ccccc2)C1.O=C(O)[C@H](O)[C@@H](O)C(=O)O (centres unmarked) [SB-742034]
The “%Inh” value of the first is lower: 12% for the first, 17% for the second.

Cc1cnc(N)c(/C=C/c2cncc(C(=O)NCCc3ccc(Cl)cc3Cl)c2)c1.Cl [GSK190937] and Cc1ccc(NC(=O)Nc2ccc(Cl)cc2)cc1-c1ccc(C(=O)Nc2ccncc2)cc1 [GSK1398472] are the same in “%Inh” value: 0% for the first, 0% for the second.

c1ccc(-c2ccnc3[nH]ccc23)cc1 [SB-693578] and CCn1c(-c2ccccc2)nc2cnccc21 [SB-733416] are the same in “%Inh” value: 0% for the first, 0% for the second.

CCCCc1nn2ncccc2c1-c1ccnc(NC2CC2)n1 [GW684374] and Cc1cccc2c(-c3ccncn3)c(-c3ccc(F)cc3)nn12 [GW515532] are the same in “%Inh” value: 0% for the first, 0% for the second.

CC(=O)c1cccc(NC(=O)NC2CCN(c3ccnc(Nc4ccc(F)cc4)n3)C2)c1 (centres unmarked) [GSK1379710] and COc1cccc(CNC(=O)NC2CCN(c3ccnc(Nc4ccc(F)cc4)n3)C2)c1 (centres unmarked) [GSK1379723] are the same in “%Inh” value: 0% for the first, 0% for the second.

Compared with COc1ccc(Nc2nccc(N3CCC(NC(=O)C(C)c4ccc(Cl)cc4)C3)n2)cc1 (centres unmarked) [GSK1379735], COC(=O)C(Cc1ccccc1)NC(=O)NC1CCN(c2ccnc(Nc3ccc(F)cc3)n2)C1 (centres unmarked) [GSK1379714] is lower in “%Inh” value: 8% for the first, 0% for the second.

Compared with CS(=O)(=O)CCNCc1nc(-c2ccc3ncnc(Nc4ccc5c(cnn5Cc5ccccc5)c4)c3c2)cs1.Cl.Cl [GW569716], Cc1ccc(-c2nc(Nc3ccncc3)c3ccccc3n2)s1 [GSK189015] is higher in “%Inh” value: 0% for the first, 12% for the second.

COc1ccc(Nc2nccc(NCCNC(=O)Nc3cc(C)ccc3C)n2)cc1 [GSK1379899] and COc1cccc(NC(=O)Nc2ccc(C)c(-c3ccc(C(=O)Nc4ccncc4)cc3)c2)c1 [GSK1398474] are the same in “%Inh” value: 0% for the first, 0% for the second.

Compared with CC(=O)c1c(C)c2cnc(Nc3ccn(C)n3)nc2n(C2CCCC2)c1=O, COc1nccc(-c2c(-c3ccc(F)cc3)ncn2CCCN2CCOCC2)n1 [SB-282852] is higher in “%Inh” value: 0% for the first, 33% for the second.

O=C1NC(=O)C(c2ccc(Cl)cc2)=C1Nc1ccc(O)cc1 [SB-340867] and COc1cccc(C2=C(Nc3cc(Cl)c(O)c(Cl)c3)C(=O)NC2=O)c1 [SB-390767] are the same in “%Inh” value: 0% for the first, 0% for the second.

With COc1ccc(CSc2nnc(-c3ccc4c(c3)CCO4)o2)cc1 the “%Inh” value was 0%.
